In PubChem BioAssay (Tox21):
Results filed as inconclusive are left out. Calls of active or inactive are those of the source. Unless noted, the call rests on the fitted dose curve.

How the values were obtained:
[1] = Nuclear factor erythroid 2-related factor 2/antioxidant responsive element (Nrf2/ARE) small molecule agonists: qHTS cell viability counter screen in human keratinocytes (AID 1919968; active means well fitted curve in the direction sought with a large enough effect in the repeat runs; an effect the other way counts as inactive or inconclusive; further: nearly all actives have a fitted effect of over 55% in size; further: potency means the concentration at half of the fitted maximal effect)
Procedure, shortened: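 Seed 1,500 KeratinoSens cells per well, then incubate 5 h at 37 C/5% CO2. Add compounds in DMSO and incubate 23 h. Add CellTiter-Fluor, wait 1 h and read fluorescence.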

[2] = molecular target: Gonadotropin-releasing hormone receptor (Homo sapiens) (UniProt P30968); test: Human gonadotropin-releasing hormone receptor (GnRHR) small molecule agonists, calcium flux assay in GnRHR-HEK293 cells (AID 1920063); further: nearly all actives have a fitted effect of over 35% in size
Chain of Gonadotropin-releasing hormone receptor (Homo sapiens) (P30968 whole entry, looked up): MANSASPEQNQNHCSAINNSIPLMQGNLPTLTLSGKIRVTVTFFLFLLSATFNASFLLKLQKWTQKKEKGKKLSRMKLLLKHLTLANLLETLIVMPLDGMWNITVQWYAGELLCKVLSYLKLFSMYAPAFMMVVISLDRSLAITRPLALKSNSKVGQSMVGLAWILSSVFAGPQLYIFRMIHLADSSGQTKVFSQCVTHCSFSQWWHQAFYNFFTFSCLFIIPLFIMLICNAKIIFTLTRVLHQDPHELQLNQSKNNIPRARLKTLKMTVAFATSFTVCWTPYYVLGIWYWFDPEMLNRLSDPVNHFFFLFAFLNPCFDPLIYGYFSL
Procedure, shortened: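 Cells: HEK293 stably expressing human GnRHR. Steps: overnight (18 h) culture, 1 h calcium dye loading at 37 C, compound addition, kinetic fluorescence read at 480/540 nm. Each compound tested at 15 concentrations in triplicate.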

[3] = molecular target: KiSS-1 receptor (Homo sapiens) (UniProt Q969F8); test: Human kisspeptin (KISS1R) small molecule agonists, calcium flux assay in KISS1R-HEK293 cells (AID 1920064; active means well fitted curve in the direction sought with a large enough effect in the repeat runs; an effect the other way counts as inactive or inconclusive)
Chain of KiSS-1 receptor (Homo sapiens) (Q969F8 whole entry, looked up): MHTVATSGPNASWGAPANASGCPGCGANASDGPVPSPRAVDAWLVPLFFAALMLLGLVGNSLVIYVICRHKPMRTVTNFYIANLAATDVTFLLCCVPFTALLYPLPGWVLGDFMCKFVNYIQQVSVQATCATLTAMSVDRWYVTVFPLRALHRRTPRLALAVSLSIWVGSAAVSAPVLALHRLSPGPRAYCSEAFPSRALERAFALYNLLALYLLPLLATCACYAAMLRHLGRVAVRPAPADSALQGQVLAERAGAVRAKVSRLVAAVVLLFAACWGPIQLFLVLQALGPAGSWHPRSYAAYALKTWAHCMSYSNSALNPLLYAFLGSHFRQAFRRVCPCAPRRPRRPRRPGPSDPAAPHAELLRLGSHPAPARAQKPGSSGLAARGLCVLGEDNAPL
Procedure, shortened: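 Cells plated and incubated 18 h; dye added, 1 h at 37 C; compounds in DMSO pinned in; signal read at 480/540 nm every second for 3 min. Each compound tested at 15 concentrations in triplicate.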

[4] = G protein-coupled receptor (GPCR) small molecule agonists, calcium flux assay: HEK293 wild type cell line counter screen (AID 1920065)
Procedure, shortened: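 Counter-screen of the Tox21 10K library for non-specific calcium release: dye-loaded cells received compounds in DMSO and were monitored by kinetic fluorescence (480/540 nm, 3 min). Fifteen concentrations, run in triplicate.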

[5] = p53 small molecule agonists, cell-based qHTS assay with human liver microsomes (AID 1963577);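 further: p53 response element beta-lactamase reporter cells with liver microsomes plus NADPH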
Procedure, shortened: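 HLM-supplemented p53RE-bla reporter assay: 16 h compound exposure at 37 C, microsomes and NADPH each 0.5 mg/mL final, read by fluorescence intensity.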

[6] = p53 small molecule agonists, cell-based qHTS assay with rat liver microsomes (AID 1963578)
Procedure, shortened: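 Quantitative HTS of the Tox21 10K library: p53RE-bla cells, rat liver microsomes plus NADPH at 0.5 mg/mL final each, 16 h at 37 C, beta-lactamase fluorescence detection.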

[7] = p53 small molecule agonists, cell-based qHTS assay with rat liver microsomes: qHTS cell viability counter screen (AID 1963580); further: nearly all actives have a fitted effect of over 45% in size
Procedure, shortened: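 p53RE-bla HCT-116 cells were exposed 16 h at 37 C to compounds with rat liver microsomes (0.5 mg/mL) and NADPH (0.5 mg/mL). Viability was measured in the same wells as ATP content by CellTiter-Glo luminescence.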

[8] = p53 small molecule agonists, cell-based qHTS assay: qHTS cell viability counter screen (AID 1963581); further: nearly all actives have a fitted effect of over 45% in size; further: potency means the concentration at half of the fitted maximal effect
Procedure, shortened: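 Cells: HCT-116 with p53 response element-driven beta-lactamase. Treatment: 16 h, 37 C, compounds in DMSO. Read: CellTiter-Glo luminescence after 30 min RT.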

[9] = p53 small molecule agonists, cell-based qHTS assay (AID 1963582; active means well fitted activation curve with a large enough effect in the signal ratio in the repeat runs, not every such curve was filed as active; the % refers to the signal ratio)
Procedure, shortened: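 Quantitative HTS in p53RE-bla cells: after a 5 h settling period, compounds delivered in DMSO were left on cells for 16 h at 37 C, and reporter induction was measured as fluorescence following 2 h substrate loading.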

[10] = cAMP Responsive Elements (CRE) small molecule agonists, cell-based qHTS assay (AID 1963590)
Procedure, shortened: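 Agonist mode qHTS in CRE-bla HEK 293T cells: compounds dosed from DMSO for 3 h at 37 C/5% CO2, followed by LiveBLAzer B/G FRET substrate for 2 h at room temperature.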

[11] = cAMP Responsive Elements (CRE) small molecule antagonists, cell-based qHTS assay (AID 1963591; active means well fitted inhibition curve with a large enough effect in the signal ratio in the repeat runs, not every such curve was filed as active; the % refers to the signal ratio)
Procedure, shortened: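 Antagonist mode: test compounds are co-incubated with the adenylyl cyclase activator NKH477 (0.25 uM final) on CRE-bla HEK293T cells for 3 h at 37 °C, followed by LiveBLAzer substrate loading.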

[12] = molecular target: Beta-2 adrenergic receptor (Homo sapiens) (UniProt P07550); test: Adrenergic beta2 receptor (ADRB2) small molecule antagonists, cell-based qHTS assay (AID 1963592); further: nearly all actives have a fitted effect of over 50% in size; further: potency means the concentration at half of the fitted maximal effect
Chain of Beta-2 adrenergic receptor (Homo sapiens) (P07550 whole entry, looked up): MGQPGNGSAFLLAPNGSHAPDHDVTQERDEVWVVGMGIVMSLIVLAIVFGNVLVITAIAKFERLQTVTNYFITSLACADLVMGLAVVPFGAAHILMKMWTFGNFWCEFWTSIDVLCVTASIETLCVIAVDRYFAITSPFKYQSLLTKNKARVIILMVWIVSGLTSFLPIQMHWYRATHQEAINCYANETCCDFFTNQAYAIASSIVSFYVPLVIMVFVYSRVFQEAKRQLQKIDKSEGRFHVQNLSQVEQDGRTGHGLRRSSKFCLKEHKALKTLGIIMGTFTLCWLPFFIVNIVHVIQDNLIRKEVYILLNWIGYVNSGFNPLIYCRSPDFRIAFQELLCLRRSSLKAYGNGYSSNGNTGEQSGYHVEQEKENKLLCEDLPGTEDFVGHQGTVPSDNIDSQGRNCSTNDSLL
Procedure, shortened: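 Cells (CHO, stable ADRB2 overexpression) incubated 18-20hr at 37C; compounds added from DMSO; agonist mix (1nM isoproterenol, 100uM IBMX, 25uM Ro-20-1724) added; 0.5hr RT; d2-cAMP and anti-cAMP-cryptate added; 1hr RT; 665/615 nm read.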

[13] = molecular target: D(2) dopamine receptor (Homo sapiens) (UniProt P14416); test: Dopamine D2 receptor (DRD2) small molecule agonists, cell-based qHTS assay (AID 1963594); further: nearly all actives have a fitted effect of over 35% in size
Chain of D(2) dopamine receptor (Homo sapiens) (P14416 whole entry, looked up): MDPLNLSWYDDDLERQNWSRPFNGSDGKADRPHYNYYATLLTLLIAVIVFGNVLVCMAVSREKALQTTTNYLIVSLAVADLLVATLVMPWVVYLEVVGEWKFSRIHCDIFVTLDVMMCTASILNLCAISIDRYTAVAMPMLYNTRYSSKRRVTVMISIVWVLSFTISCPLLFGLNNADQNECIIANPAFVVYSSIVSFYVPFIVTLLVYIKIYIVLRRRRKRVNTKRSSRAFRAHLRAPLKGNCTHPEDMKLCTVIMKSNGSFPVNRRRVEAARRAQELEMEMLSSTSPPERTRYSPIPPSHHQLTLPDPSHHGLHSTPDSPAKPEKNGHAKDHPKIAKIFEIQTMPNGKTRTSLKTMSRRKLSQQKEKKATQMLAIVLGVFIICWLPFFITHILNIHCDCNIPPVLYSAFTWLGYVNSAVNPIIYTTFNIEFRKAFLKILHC
Procedure, shortened: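 HEK293 cells stably expressing human DRD2, pre-treated with PDE inhibitor Ro20-1724 (0.1 mM final) and compound 10 min at room temperature, then stimulated with NKH477 (200nM […]) for 30 min. cAMP read by HTRF (665/620 nm).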

[14] = molecular target: D(2) dopamine receptor (Homo sapiens) (UniProt P14416); test: Dopamine D2 receptor (DRD2) small molecule antagonists, cell-based qHTS assay (AID 1963595; active means well fitted inhibition curve with a large enough effect in the signal ratio in the repeat runs, with a control signal flat; the % refers to the signal ratio; further: potency means the concentration at half of the fitted maximal effect)
Procedure, shortened: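 DRD2-HEK293; 0.1 mM Ro20-1724; cpd 10 min RT; NKH477 200 nM + quinpirole 12 nM, 30 min RT; HTRF cAMP (cAMP-d2/anti-cAMP cryptate), 665/620 nm ratio after 1 h.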

[15] = p53 small molecule agonists, cell-based qHTS assay with human liver microsomes: qHTS cell viability counter screen (AID 1963579); further: nearly all actives have a fitted effect of over 45% in size; further: potency means the concentration at half of the fitted maximal effect
Procedure, shortened: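 Viability of p53RE-bla cells is measured as CellTiter-Glo luminescence following a 16 h, 37 C incubation with compound, liver microsomes from human donors and NADPH.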

[16] = molecular target: 5-hydroxytryptamine receptor 2A (Homo sapiens) (UniProt P28223); test: 5-hydroxytryptamine receptor 2A (HTR2A) small molecule agonists, cell-based qHTS assay (AID 1963587); further: nearly all actives have a fitted effect of over 30% in size
Chain of 5-hydroxytryptamine receptor 2A (Homo sapiens) (P28223 whole entry, looked up): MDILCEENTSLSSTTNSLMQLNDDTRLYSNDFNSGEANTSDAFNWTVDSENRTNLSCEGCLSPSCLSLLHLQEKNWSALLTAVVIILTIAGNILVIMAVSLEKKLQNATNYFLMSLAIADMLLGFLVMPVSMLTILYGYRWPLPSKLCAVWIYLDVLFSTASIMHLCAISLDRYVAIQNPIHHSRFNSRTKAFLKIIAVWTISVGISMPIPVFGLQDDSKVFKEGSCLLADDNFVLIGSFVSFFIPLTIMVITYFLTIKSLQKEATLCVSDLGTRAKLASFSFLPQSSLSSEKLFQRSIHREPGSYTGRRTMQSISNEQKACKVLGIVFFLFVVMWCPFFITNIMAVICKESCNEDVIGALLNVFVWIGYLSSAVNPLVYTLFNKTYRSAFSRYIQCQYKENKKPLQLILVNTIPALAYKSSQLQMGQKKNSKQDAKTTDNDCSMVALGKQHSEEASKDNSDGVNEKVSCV
Procedure, shortened: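 CHO cells stably expressing human HTR2A, plated 18 h, loaded with calcium dye 1 h at 37 C. Agonist mode: compounds added and intracellular calcium fluorescence recorded kinetically for 2 min at 1 sec intervals.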

[17] = molecular target: Muscarinic acetylcholine receptor M1 (Homo sapiens) (UniProt P11229); test: Cholinergic receptor muscarinic 1 (CHRM1) small molecule antagonists, cell-based qHTS assay (AID 1963588); further: nearly all actives have a fitted effect of over 40% in size; further: potency means the concentration at half of the fitted maximal effect
Chain of Muscarinic acetylcholine receptor M1 (Homo sapiens) (P11229 whole entry, looked up): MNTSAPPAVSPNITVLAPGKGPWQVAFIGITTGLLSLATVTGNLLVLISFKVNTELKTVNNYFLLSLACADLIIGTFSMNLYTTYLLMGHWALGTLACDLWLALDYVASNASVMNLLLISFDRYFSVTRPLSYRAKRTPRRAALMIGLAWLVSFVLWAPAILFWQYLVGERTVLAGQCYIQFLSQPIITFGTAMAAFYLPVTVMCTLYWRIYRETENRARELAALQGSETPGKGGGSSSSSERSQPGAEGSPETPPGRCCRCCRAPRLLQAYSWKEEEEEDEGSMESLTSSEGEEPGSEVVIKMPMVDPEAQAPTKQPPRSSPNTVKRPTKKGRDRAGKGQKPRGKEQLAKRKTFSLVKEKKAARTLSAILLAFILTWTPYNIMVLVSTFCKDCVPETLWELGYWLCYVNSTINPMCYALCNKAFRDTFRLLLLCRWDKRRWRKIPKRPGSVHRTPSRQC
Procedure, shortened: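 CHRM1-CHO calcium-flux assay, antagonist mode. Cells were seeded 18 h, dye-loaded 1 h at 37 C and given compound for 5 min at RT, then acetylcholine was added at 50nM. FDSS fluorescence was read 3 min; 15 concentrations, three runs.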

[18] = molecular target: Muscarinic acetylcholine receptor M1 (Homo sapiens) (UniProt P11229); test: Cholinergic receptor muscarinic 1 (CHRM1) small molecule agonists, cell-based qHTS assay (AID 1963589); further: nearly all actives have a fitted effect of over 35% in size
Procedure, shortened: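 Agonist-mode qHTS in CHO cells stably carrying human muscarinic M1. Intracellular calcium is tracked by fluorescence every second after compound transfer; each compound runs at 15 concentrations in three independent runs.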

[19] = molecular target: Beta-2 adrenergic receptor (Homo sapiens) (UniProt P07550); test: Adrenergic beta2 receptor (ADRB2) small molecule agonists, cell-based qHTS assay (AID 1963593);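 further: CHO cells stably overexpressing human ADRB2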
Procedure, shortened: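 CHO cells stably over-expressing ADRB2 were plated overnight at 37C, then dosed with compounds plus a stimulation mix containing 100uM IBMX and 25uM Ro-20-1724 for 0.5hr at room temperature. cAMP was measured by HTRF competition, 1hr.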

[20] = molecular target: 5-hydroxytryptamine receptor 2A (Homo sapiens) (UniProt P28223); test: 5-hydroxytryptamine receptor 2A (HTR2A) small molecule antagonists, cell-based qHTS assay (AID 1963586); further: nearly all actives have a fitted effect of over 45% in size
Procedure, shortened: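 Antagonist-mode intracellular calcium assay: DOI (4 nM) added after 5 min compound pre-incubation at room temperature to dye-loaded HTR2A-CHO cells. Fluorescence followed for 3 min, sampled every second.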

Measured: Potency

Cc1cc2c(OCC(CNC(C)(C)C)OC(=O)c3ccccc3)cccc2[nH]1 (stereo not given)
active: [12] 0.168 µM
not listed: [15] | [16] | [17] | [18] | [19] | [20]
inactive: all other assays above

Cc1ccsc1/C=C/C1=NCCCN1C
active: [17] 0.0033 µM
not listed: [9] | [10] | [20]
inactive: all other assays above

CCCC(c1cc(C(C)(C)C)c(O)cc1C)c1cc(C(C)(C)C)c(O)cc1C
active: [1] 6.94 µM | [15] 9.24 µM | [8] 5.83 µM | [14] 24.6 µM
not listed: [7] | [9] | [10] | [11] | [16] | [19]
inactive: all other assays above

CC(C)(c1cc(Br)c(OCCO)c(Br)c1)c1cc(Br)c(OCCO)c(Br)c1
active: [1] 37.7 µM
not listed: [8] | [9] | [10] | [11] | [15] | [19]
inactive: all other assays above

CCC(CC)(CC(=O)Nc1cccc(/C=C/c2nc(C3CCC3)cs2)c1)C(=O)O
not listed: [7] | [9] | [10] | [11] | [19]
inactive: all other assays above

CCC(=O)O[C@]1(C(=O)CCl)[C@@H](C)C[C@H]2[C@@H]3CCC4=CC(=O)C=C[C@]4(C)[C@@]3(F)[C@@H](O)C[C@@]21C
not listed: [8] | [10] | [11] | [16] | [17] | [18] | [20]
inactive: all other assays above

Nc1c2c(nc3c1CCC3)CCCC2
not listed: [7] | [8] | [14] | [20]
inactive: all other assays above

CN(C(=O)CCCOc1ccc2[nH]c(=O)ccc2c1)C1CCCCC1
active: [1] 10.6 µM
not listed: [9] | [10] | [11] | [14] | [16] | [17] | [18] | [20]
inactive: all other assays above
